Data: PubChem BioAssay (NCI)
The panel holds about 83,000 compounds, 20% with a hit somewhere; the sample as a whole holds those more often.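 Plates (96-well) were seeded with cells, treated with compound at one concentration, and incubated for 48 hours before percent growth was determined.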 Unmarked numbers belong to inactive results. The source made the active and inactive calls. How the source made its calls: active means growth percent below 10; inactive means the rest.

System: HL-60(TB) leukemia
Test: NCI-60 one-dose screen, 48 h (100 = growth as untreated, 0 = no growth, -100 = all killed)
Conditions: 10 µM unless noted

Compound | growth
COC(=O)[C@@]12CC=C(C)[C@]3(C[C@H](c4ccoc4)OC3=O)[C@H]1C=C[C@@H](O)[C@@]2(O)C(=O)OC | 107%
N#Cc1c(-c2ccc(Cl)cc2)nc2c(c(-c3ccccc3)nn2-c2ccccc2)c1-c1ccc(O)cc1 | 32.8%
COc1cc(C)c(Cc2cnc(N)nc2N)cc1OC | 129%
CCOC(=O)C1=C(CCl)N(C)C(=O)NC1c1ccc2c(c1)OCO2 (stereo not drawn) | 33.1%
O=C1/C(=C/c2ccc(O)cc2)COc2ccc(-c3ccccc3)cc21 | -51% (active)
CC(C)OCCCNCC(=O)Nc1ccc(S(=O)(=O)c2ccc(NC(=O)CNCCCOC(C)C)cc2)cc1 | 82.1%
OC(CCN1CCCCC1)(c1ccccc1)c1ccccc1 | 130%
Clc1cc(Br)ccc1-c1ccc(CNCC2CCNCC2)o1 | 67.7%
COc1ccc(-c2nn(-c3cccc(Cl)c3)cc2-c2c(C#N)c(=O)n3[nH]c(-c4ccc(C)cc4)nc3c2C#N)cc1 | 61.7%
OC(c1cc2cc(Br)ccc2c2cc(Br)ccc12)C1CCCCN1 (stereo not drawn) | -61.8% (active)
COc1ccc(/C(=C\c2cc(OC)c(OC)c(OC)c2)C(=O)N2CCNCC2)cc1 | 98%
Cc1cccc(NCS(=O)(=O)O)c1 | 103%
Nc1nnc(-c2ccc3ccccc3c2O)o1 | 102%
COc1ccc(NC(=O)COCCOCCNC[C@@H]2C(=O)O[C@H]3[C@H]2CC/C(COC(=O)OC/C2=C/CC[C@@]4(C)O[C@H]4[C@H]4OC(=O)[C@@H](CN(C)C)[C@@H]4CC2)=C\CC[C@@]2(C)O[C@@H]32)c(O)c1C(N)=O | -48.2% (active)
COc1ccc2c(c1)NC(=O)CN2c1nc(NC2CC2)nc2ccccc12 | -5.55% (active)
CCOC(=O)C(C(=O)OCC)C(c1ccccc1)N1CCN(c2ccccc2)CC1 (stereo not drawn) | 97.7%
C=C1C(=O)O[C@H]2[C@H]1CC/C(COC(=O)OCCCCCOC(=O)OC/C1=C/CC[C@@]3(C)O[C@H]3[C@H]3OC(=O)C(=C)[C@@H]3CC1)=C\CC[C@@]1(C)O[C@@H]21 | -23.1% (active)
COc1ccc(C2=NNC(c3sc(Cl)nc3Cl)C2)cc1 (stereo not drawn) | 85.8%
CC(=O)OC1CC2C3CCC4C[C@@H](NC(=O)C=C(C)C)CC[C@]4(C)C3CC[C@]2(C)[C@H]1C(C)N(C)C (stereo partly drawn) | -49.6% (active)
COc1ccc(NC(=O)c2sc3nc(C)c(C(=O)/C=C/c4ccccc4)cc3c2N)cc1 | 24.2%
NS(=O)(=O)c1cc(=O)[nH]c(=O)[nH]1 | 114%
CCN(CCN(C)C)C(=O)CNCc1cc(C(N)=O)ccn1 | 88.7%
CCc1cc2n(n1)-c1ncc(C(=O)OC)cc1Oc1ccccc1-2 | 105%
COc1ccc(/C=C/c2c(C(=O)/C=C/c3ccccc3)c(C)nc3ccccc23)cc1 | 6.07% (active)
Cc1cc(N2CCCCCC2)nc(N2CCN(CC(=O)Nc3ccc4c(ccn4Cc4ccccc4)c3)CC2)n1 | 23.4%
COc1cccc2c(=O)c3c(sc12)c(NCCCN)nc1ccccc13 | 44.2%

Compound | growth
Cn1c(=O)c2c(-c3ccccc3F)n(-c3ccc4c(c3)OCO4)cc2n(C)c1=O | 90.2%
Nc1nc(N)c2c(n1)NC(c1cccc(Nc3ccnc4cc(C(F)(F)F)ccc34)c1)CC(c1ccc(Br)cc1)=N2 (stereo not drawn) | 43.1%
C=C(C)[C@@H]1CC[C@]2(C(=O)N3CCN(C)CC3)CC[C@]3(C)[C@H](CC[C@@H]4[C@@](C)(CCC(=O)O)[C@H](C(=C)C)CC[C@]43C)[C@@H]12 | 82.5%
S=C(c1cccs1)N1CCN(c2cccc(Cl)c2)CC1 | 90.8%
COc1ccc(C(=O)c2sc3nc4c(c(-c5cccnc5)c3c2N)CCCC4)cc1OC | 86.6%
COc1ccc(-c2cc(/C=C3\C(=O)Nc4ccc(Cl)cc43)[nH]n2)cc1OC | 60.2%
C=C1C(=O)O[C@H]2[C@H]1CC/C(COC(=O)c1ccc(Br)cc1)=C\CC[C@@]1(C)O[C@@H]21 | -45.6% (active)
CC1OC(Oc2c(-c3ccc(O)c(O)c3)oc3cc(O)cc(O)c3c2=O)C(O)C(O)C1O (stereo not drawn) | 106%
C#C[C@H]1CCCCCC1O (stereo partly drawn) | 96.1%
CCCc1cc2cc(-n3nc(C)c4c3CC(C)(C)CC4=O)cc(NC3CCC(O)CC3)c2c(=O)[nH]1 (stereo not drawn) | 2.27% (active)
COc1cc(Nc2cn[nH]c2-c2ccc(Cl)cc2)cc(OC)c1OC | 14.6%
COc1cccc(/C=C/C(=O)c2cccc(Nc3nc(Nc4ccccc4)nc(Nc4ccccc4)n3)c2)c1 | 94.2%
CCn1c(CSc2nc3ccccc3c(=O)n2CCc2ccccc2)n[nH]c1=S | 90.9%
CC(C)(O)CCl | 120%
OCCN1CCCCCCC1 | 102%
Nc1nc(N)c2c(n1)NC1(C=C(O)c3ccccc31)C1=C(N2)c2ccccc2C1=O (stereo not drawn) | 71%
CCCCCCNC(=O)Nc1ncnc2c1ncn2-c1ccccc1 | 109%
CCCCC/C=C/CCC(=O)N[C@H]1[C@H](Oc2c3cc4cc2Oc2ccc(cc2Cl)[C@@H](O[C@@H]2O[C@H](CO)[C@@H](O)[C@H](O)[C@H]2NC(C)=O)[C@@H]2NC(=O)[C@H](NC(=O)[C@@H]4NC(=O)[C@H]4NC(=O)[C@@H](Cc5ccc(c(Cl)c5)O3)NC(=O)[C@@H](N)c3ccc(O)c(c3)Oc3cc(O)cc4c3)c3ccc(O)c(c3)-c3c(O[C@H]4O[C@H](CO)[C@@H](O)[C@H](O)[C@@H]4O)cc(O)cc3[C@H](C(=O)O)NC2=O)O[C@H](CO)[C@H](O)[C@@H]1O | 105%
O=C1Nc2ccccc2/C1=C/c1cn(C(=O)c2ccc(Cl)cc2)c2ccccc12 | 150%
CCCC(c1nnnn1C1CCCCC1)N1CCN(C(=O)c2ccco2)CC1 (stereo not drawn) | 12.6%
CCCOc1ccc(/C=N/Nc2cc(C)nc3ccc(Br)cc23)cc1 | 55.3%
O=C(CNC1CCCCC1)Nc1ccc(-c2nc3ccccc3s2)cc1 | 66.8%
COc1cc(C2CC(c3cccc(Nc4ccncc4)c3)=NN2c2cc(Cl)cc(Cl)c2)cc(OC)c1OC (stereo not drawn) | -44.7% (active)
COc1ccc(/C=C2\Oc3cc(OCCCCN4CCCC4)ccc3C2=O)cc1 | 92.1%
CCN1CCN(CC(=O)Nc2nc3ccc(NCc4ccc(C)cc4)cc3s2)CC1 | 32.5%
COc1cc(-c2cc(-c3ccc(Nc4nc(Nc5ccc(Cl)cc5)nc(Nc5ccc(Cl)cc5)n4)cc3)no2)cc(OC)c1OC | -68.2% (active)

Compound | growth
COc1cccc(OC)c1OC(=O)c1ccccc1 | 110%
C=C(C)[C@@H]1CC[C@]2(C(=O)n3ccnc3)CC[C@]3(C)[C@H](CC[C@@H]4[C@@]5(C)CCCNC(C)(C)[C@@H]5CC[C@]43C)[C@@H]12 | -56.2% (active)
O=C(/C=C\c1cccc([N+](=O)[O-])c1)c1ccccc1 | -43.8% (active)
CCOC(=O)C1=CSC2=NC3=C(CCC/C3=C\c3ccc(Cl)cc3)C(c3ccc(Cl)cc3)N12 (stereo not drawn) | 79.7%
O=c1c2ccccc2n2cnc3ccc(Cl)c1c32 | 82.6%
Cc1cc(C)c(-c2cc(O)c(-c3c(C)cc(C)cc3C)cc2O)c(C)c1 | -24.4% (active)
COc1cc(/C=C2\C(=O)ON=C2C)cc(OC)c1OC | 98.1%
CC(C)CCSc1nc(N)nc2nc[nH]c12 | 76.7%
O=[N+]([O-])c1ccc2c(c1)S(=O)c1cc([N+](=O)[O-])ccc1N2 | 109%
COc1ccc(Cn2c(Br)c3c(c2-c2cc(OC)c(OC)c(OC)c2)CCc2sc(N)nc2-3)cc1 | -14.5% (active)
O=[N+]([O-])c1cc2c(cc1Br)-c1ccccc1C2 | 104%
COc1ccc(C(=O)N2N=C(c3ccc(Br)cc3)CC2c2cn(-c3ccccc3)nc2-c2ccccc2)cc1 (stereo not drawn) | 32.7%
COC(=O)[C@]12CC[C@@H](C)[C@H](C)[C@@H]1C1=CC[C@@H]3[C@@]4(C)C(C=O)=C[C@@](C)(COC(C)=O)C4=CC[C@@]3(C)[C@]1(C)CC2 | -53.1% (active)
CC1(C)CCC[C@]23C(=O)O[C@](O)(C(=O)C4=C[C@@](C)(/C=C/CCCc5ccc6ccc7cccc8ccc5c6c78)CC[C@@]42O)[C@@H]13 | -18.3% (active)
CCN(CC)Cc1cc(Nc2c3ccc(Cl)cc3nc3ccc(OC)cc23)ccc1O | 72.5%
COC(=O)c1nc(=S)[nH]c(C(=O)OC)c1C(=O)c1ccc(OC)cc1 | 107%
Cn1c(NCCc2ccc(O)c(O)c2)nc2c1c(=O)n(Cc1ccc(Cl)cc1)c(=O)n2C | 13.2%
O=C1CC(c2ccc(Cl)cc2)c2ncn(-c3cccc(Cl)c3)c2N1 (stereo not drawn) | -4.87% (active)
CCCn1c(=S)sc2c1nc(C)n1c(Nc3ccccc3)nnc21 | 45.3%
O=C(O)C(/C=C/c1ccco1)=N\Nc1nc(-c2ccc(Cl)cc2)cs1 | 52.2%
CN(C)N1C(=O)c2c(Cl)c(Cl)c(Cl)c(Cl)c2C1=O | 95.8%
CN(C)CSc1nc2ccccc2s1 | 101%
Nc1c(Cl)cc(N=Nc2ccccc2)cc1Cl | 97.4%
Cc1cc(=O)n2n1-c1ccc(Cl)cc1NC(=O)C2 | 101%
CCN(CC)Cc1cc(Nc2ccnc3cc(Cl)ccc23)ccc1O | 94.5%
COc1cc2ncnc3c2cc1OCCCCCN(C)Cc1ccc(Br)cc1N3 | 33.7%
